# Data as given in paper PMC4336329 (PLoS ONE, 2015).
# Among all 310,000 compounds or so, about 14,000 (4.5%) showed an effect of 50% or more. Effects have a minus sign here. This is one part of a sample in which strong results are shown more often than they occur.
# Biological target: human ether-à-go-go-related gene (hERG) potassium channel (human, UniProt Q12809)
# Test: primary screen, population patch clamp on CHO cells stably expressing hERG; higher = less effect of the substance
# 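Note: peak tail current of the secondary pulse compared with the same well before compound.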
# human ether-à-go-go-related gene (hERG) potassium channel, sequence (Q12809 whole entry, looked up): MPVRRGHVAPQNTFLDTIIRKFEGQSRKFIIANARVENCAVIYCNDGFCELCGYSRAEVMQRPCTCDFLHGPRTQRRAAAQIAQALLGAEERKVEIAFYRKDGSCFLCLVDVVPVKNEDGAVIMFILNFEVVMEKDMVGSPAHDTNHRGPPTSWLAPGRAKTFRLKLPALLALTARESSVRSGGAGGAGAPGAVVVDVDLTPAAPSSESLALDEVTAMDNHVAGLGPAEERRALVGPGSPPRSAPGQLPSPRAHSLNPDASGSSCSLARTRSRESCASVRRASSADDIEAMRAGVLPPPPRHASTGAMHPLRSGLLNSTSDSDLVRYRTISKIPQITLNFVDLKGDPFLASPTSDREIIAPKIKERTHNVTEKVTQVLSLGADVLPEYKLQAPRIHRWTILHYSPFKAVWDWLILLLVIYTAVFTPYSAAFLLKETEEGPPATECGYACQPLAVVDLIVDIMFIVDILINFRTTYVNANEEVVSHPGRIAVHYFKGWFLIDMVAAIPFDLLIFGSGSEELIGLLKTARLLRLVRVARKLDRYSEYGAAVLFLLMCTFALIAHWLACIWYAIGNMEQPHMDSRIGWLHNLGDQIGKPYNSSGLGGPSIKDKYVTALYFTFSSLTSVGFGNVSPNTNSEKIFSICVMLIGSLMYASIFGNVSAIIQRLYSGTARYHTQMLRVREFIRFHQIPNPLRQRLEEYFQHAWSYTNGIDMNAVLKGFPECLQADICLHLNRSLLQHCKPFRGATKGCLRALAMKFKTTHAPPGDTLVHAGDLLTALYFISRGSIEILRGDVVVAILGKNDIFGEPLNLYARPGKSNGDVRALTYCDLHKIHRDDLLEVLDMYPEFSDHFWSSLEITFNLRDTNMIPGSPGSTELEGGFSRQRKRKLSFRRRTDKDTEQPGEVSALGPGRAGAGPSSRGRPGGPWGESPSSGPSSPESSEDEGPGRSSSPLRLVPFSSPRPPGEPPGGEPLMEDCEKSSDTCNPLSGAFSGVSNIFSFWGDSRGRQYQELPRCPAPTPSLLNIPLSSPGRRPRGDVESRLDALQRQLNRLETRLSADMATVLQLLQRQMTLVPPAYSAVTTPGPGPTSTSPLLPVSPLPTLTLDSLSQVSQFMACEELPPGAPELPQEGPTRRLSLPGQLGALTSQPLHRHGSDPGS
row,Compound,"hERG current change (%, negative = inhibition) at 10uM [%]"
1,Cc1cc(=O)oc(C)c1C(=O)NCCCN1CCN(c2ccc(F)cc2)CC1,-53.6
2,CCOc1ccc(NC(=O)CN(C)C(=O)c2ccc(N3CCCCC3)c([N+](=O)[O-])c2)cc1OCC,-57.6
3,CCN(CC)Cc1c(O)ccc2c(=O)c(-c3ccc(Cl)cc3)coc12,-58.4
4,COCCCn1c(SCC(=O)NCc2ccccc2)nc2ccccc2c1=O,-48.6
5,Cc1cccc(C)c1-n1c(SCC(=O)N2CC(=O)Nc3ccccc32)nc2ccccc2c1=O,-0.373
6,O=C(c1cc(COc2ccc(F)cc2Cl)on1)N(Cc1ccncc1)CC1CCCO1 (stereo not shown),-60.7
7,COCCCNC(=O)CN(C1CCCCC1)S(=O)(=O)c1ccc(C)cc1,-0.742
8,BrCC(Br)C1CCC(Br)C(Br)C1 (stereo not shown),20.6
9,CC(=O)c1ccc(N2CCN(C(=O)Cc3ccccc3)CC2)c(F)c1,-9.6
10,COc1ccc(-c2cc3nc(C)c(CCC(=O)NC(C)CCc4ccco4)c(C)n3n2)c(OC)c1 (stereo not shown),-62
11,O=C(Nc1ccccc1)/C(=C\c1cccs1)NC(=O)c1ccccc1,9.9
12,O=C1c2ccccc2C(Nc2ccc(S(=O)(=O)N3CCCCC3)cc2)N1Cc1ccco1 (stereo not shown),-22.7
13,O=C(NCc1ccco1)C1CC(c2ccc(Cl)c(Cl)c2)=NO1 (stereo not shown),8.51
14,COc1ccc(NC(=O)CN(C)C(=O)CCCNC(=O)c2ccc(Cl)cc2)cc1,-30.8
15,Cc1noc(C)c1NC(=O)N1CCN(Cc2ccccc2)CC1,8.04
16,O=C(OCC(=O)N1CCCC1=O)C1CCN(S(=O)(=O)c2c(Cl)cccc2Cl)CC1,-36.1
17,O=C(NCCN1CCOCC1)/C(=C\c1ccc(Br)cc1)NC(=O)c1cccs1,-67.4
18,CC(=O)c1csc(CS(=O)(=O)c2ccccn2)n1,5.4
19,COCC(=O)N1CCC(Oc2ccc(C(=O)NCc3cc(C(C)C)no3)cc2)CC1,-2.22
20,CCCCCn1c(N2CCCC2)nc2c1c(=O)n(C)c(=O)n2C,-9.54
21,O=c1oc(-c2ccc(Br)cc2)nc2ccccc12,17.8
22,Nc1nc2ccccc2n1/N=C/c1ccc(-c2ccccc2)o1,-11.8
23,Cc1ccc(Cn2nnnc2CN2CCC(NC(=O)c3ccccc3F)CC2)cc1,-27.2

row,Compound,"hERG current change (%, negative = inhibition) at 10uM [%]"
1,c1ccc(CNc2ncnc3c2oc2ccccc23)nc1,-1.56
2,COc1ccc(N2CCN(c3ncnc4scc(-c5ccc(C)cc5)c34)CC2)cc1,13
3,O=C(O)C1=C[C@H](c2ccc(Br)cc2)C[C@H](OCc2ccc(CO)cc2)O1,15.1
4,COc1nnc(-c2ccc(N3CCOCC3)c(NC(=O)c3ccco3)c2)c2ccccc12,-70
5,CCC1CCc2sc(C(=O)NCC(c3ccccc3OC)N3CCCC3)cc2C1 (stereo not shown),-63.6
6,CC(OC(=O)/C=C/c1ccco1)C(=O)NC1CCCCC1C (stereo not shown),-3.2
7,CN(CC(=O)Nc1ccc(Cl)c(C(F)(F)F)c1)C(=O)CCN1C(=O)C2CC=CCC2C1=O (stereo not shown),-37.2
8,O=C(NCc1cccs1)C1CCC(CNS(=O)(=O)c2ccccc2)CC1 (stereo not shown),-2.7
9,Cc1cc(OC(C)C)c2c(-c3ccccc3)cc(=O)oc2c1,16.2
10,Cc1cc(N2CCN(Cc3nc(-c4ccc(Cl)cc4)oc3C)CC2)cc(C)n1,-68.8
11,COC(=O)C1C2CCC(C2)C1C(=O)OCC(=O)c1ccc(C)cc1 (stereo not shown),-19.5
12,CC(C)n1c(N2CCN(C(=O)Nc3ccc(F)cc3F)CC2)nc2ccccc21,-26.3
13,Cc1nc2ccccc2c(=O)n1-c1ccccc1[N+](=O)[O-],17.2
14,O=C1c2ccccc2S(=O)(=O)c2cc(C(=O)N3CCN(c4ccc(Cl)cn4)CC3)ccc21,-33.1
15,CCn1c(SCC(=O)N/N=C/C=C/c2ccccc2[N+](=O)[O-])nnc1-c1ccc(Cl)cc1,-15.6
16,Cc1cnc(=O)[nH]c1SCc1cccc([N+](=O)[O-])c1,2.35
17,O=C(c1ccc(N2CCCC2=O)cc1)N1CCN(c2ccccc2Cl)CC1,-12.1
18,NC(=O)CC1NC(=O)c2cc([N+](=O)[O-])cc(I)c2OCCC(C(N)=O)NC(=O)[C@@H]2CCCN2C1=O (stereo partly shown),6.79
19,CCN1C(=O)[C@@H]2[C@@H](c3ccc(-c4ccc5c(c4)OCO5)cc3)N3CCCC[C@@]3(C(=O)OC)[C@@H]2C1=O.O=C(O)C(F)(F)F,21
20,CC(C)(C)C(=O)CSc1nnc(-c2cccs2)n1CC1CCCO1 (stereo not shown),-12.4
21,COc1cccc(OCCCCN2CCCCC2)c1,-8.36
22,CCN1CCN(C2=C(NS(=O)(=O)c3ccc(C)cc3)C(=O)c3ccccc3C2=O)CC1,-57.1
23,Cc1cc(N/N=C/c2ccc(F)cc2)nc(NCc2ccccc2)n1,-64.2

row,Compound,"hERG current change (%, negative = inhibition) at 10uM [%]"
1,CC1CCc2ccc(F)cc2N1S(=O)(=O)c1cccs1 (stereo not shown),2.36
2,C/C=C/c1ccc(OCCNCc2ccccc2)c(OC)c1.O=C(O)C(=O)O,-39.8
3,Cc1ccc2oc(C(=O)N3CCN(c4cccc(C)n4)CC3)c(C)c2c1,8.84
4,C/C(=N/OC(=O)c1c(-c2ccccc2Cl)noc1C)c1cnccn1,-7.04
5,COc1ccccc1CNC(=O)CN1C(=O)c2ccccc2S1(=O)=O,12.7
6,O=C(CCCn1c(SCC(=O)NCC2CCCO2)nc2ccccc2c1=O)NCc1ccccc1 (stereo not shown),-29.6
7,COc1cc(NC(=S)NCCc2c[nH]c3ccccc23)c(OC)cc1Cl,10.1
8,COC(=O)c1ccc(Oc2c(C)oc3cc(OCc4cnn(-c5ccccc5)c4)ccc3c2=O)cc1,1.08
9,COc1cc(SC)ccc1C(=O)Nc1ccc2c(c1)OCCO2,-18.4
10,O=C(c1ccc(Cl)cc1)C1CCCN(Cc2ccon2)C1 (stereo not shown),-18
11,CCOC(=O)C(Cc1ccccc1)(NC(C)=O)C(=O)OCC,7.61
12,Cc1cccc(CNc2ncc(-c3cccc([N+](=O)[O-])c3)n2C)c1.O=C(O)C(=O)O,-71.1
13,O=C(CN1C(=O)/C(=C\c2ccc(C(F)(F)F)cc2)Sc2ccccc21)NCc1ccco1,-5.39
14,COc1ccc(-c2nn(-c3ccccc3)cc2N)cc1,-3.82
15,C=CCOC(=O)C1=C[C@H](c2ccc(C(F)(F)F)cc2)[C@@H](CCCO)[C@H](OCC)O1,-16.3
16,COCCNC(=O)CCC1CCN(Cc2cccc(Oc3ccccc3)c2)CC1,-55.3
17,O=C(CCCCCN1C(=O)[C@@H]2Cc3ccccc3CN2C1=O)N[C@@H](Cc1ccc(O)cc1)C(=O)O,1.02
18,O=C(CN1C(=O)NC2(CCCC2)C1=O)OCc1cc(=O)n2cc(Br)ccc2n1,0.0178
19,Cc1ccccc1CN1CCN(Cc2ccccc2)CC1.O=C(O)C(=O)O,-7.72
20,CC(C)(CO)NCc1c(OCc2ccc(Cl)cc2)ccc2ccccc12.Cl,-75.6
21,COc1cc(C2C(C#N)=C(N)Oc3cc(O)ccc32)cc(OC)c1OC (stereo not shown),4.91
22,O=C(Nc1ccccc1)c1c(O)[nH]c(=O)[nH]c1=O,8.67
23,CCCCCCCCn1sccc1=O,-33.8

row,Compound,"hERG current change (%, negative = inhibition) at 10uM [%]"
1,CCOc1ccc(C(C)=O)cc1CN1C(=O)NC2(CCCCCC2)C1=O,3.83
2,CC(C)NS(=O)(=O)c1ccc(CCC(=O)Nc2ccc3c(c2)OCO3)cc1,1.66
3,O=C(c1ccccc1)n1ccc2ccccc21,-28
4,CCN(Cc1ccccc1)CC(O)COc1ccccc1.Cl (stereo not shown),-25.7
5,CCCNC(=O)/C=C/c1ccc(S(=O)(=O)Nc2ccccc2OC)cc1,-1.75
6,Cc1ccc(C(=O)N2CCN(c3ccc(NC(=O)c4cccnc4)cc3)CC2)cc1,-38.8
7,CCOC(=O)CC1COCCN1C(=O)c1cc(COc2ccc(F)cc2Cl)on1 (stereo not shown),-23.2
8,c1cncc(CNc2ncnc3sccc23)c1,17.8
9,O=C(Cc1ccccc1)NC(=S)Nc1ccc(OC(F)F)cc1,-2.31
10,OC(CN1CCN(Cc2ccccc2)CC1)Cn1c2ccccc2c2ccccc21 (stereo not shown),-67.7
11,CC(CNC(=O)c1ccc(N)cc1)NC(=O)c1ccc(N)cc1 (stereo not shown),9.03
12,O=C(CSc1nnc(-c2cccnc2)n1Cc1ccco1)c1ccc(Cl)cc1,-63.6
13,COCCn1c(C)cc(/C=N/NC(=O)c2cc3ccccc3cc2O)c1C,10.3
14,CN(CC(=O)Nc1cccc(F)c1)C(=O)c1ccncc1,4.28
15,COc1ccc(NC(=O)/C(C#N)=C\c2cc(C)n(-c3ccc(Oc4ccc([N+](=O)[O-])cn4)cc3)c2C)cc1,10.8
16,COC(=O)/C(=C\Nc1ccccc1N)c1ncc(C(F)(F)F)cc1Cl,3.74
17,Cc1ccc(S(=O)(=O)N(CC(O)CN(C)C)c2ccccc2)cc1.Cl (stereo not shown),-65.6
18,CCOC(=O)c1csc(NNC=O)n1,6.73
19,O=C(OCC(=O)N1CCN(C(=O)c2ccco2)CC1)c1cc(-c2ccc(F)cc2)nc2ccccc12,-59.4
20,COC(=O)c1[nH]c2ccc(C)cc2c1NC(=O)CN1CCN(c2ccccc2)CC1,-13.7
21,O=C(CC12CC3CC(CC(C3)C1)C2)Nc1cccc2ncccc12,-23
22,Cc1ccc(NC(=O)CCC(=O)N2CCOCC2)nc1,13
